# Source: PubChem BioAssay AID624170 (National Center for Advancing Translational Sciences (NCATS), 2012)
# Screen size: about 410,000 compounds; about 850 (0.21%) were called active. Where a call stands in place of a potency, no number is given. Inconclusive results (about 2%) are left out. Calls come from the whole dose curve; as a rule, active = well fitted inhibition curve with a large enough effect; inconclusive = small, poorly fitted or top-dose-only effect, or another doubt; inactive = no such curve, though single readings can be large or run the other way. The full list was thinned out, with actives kept by preference.
# Biological target: Glutaminase kidney isoform, mitochondrial (Homo sapiens) (UniProt O94925)
# Test: qHTS for Inhibitors of Glutaminase (GLS)
# Conditions: GLS enzymatic activity, qHTS titration; series mostly up to 99.4 µM
# From the text: Glutaminase (GLS) catalyzes the hydrolysis of glutamine into glutamate and ammonia. It plays a critical role in glutaminolysis, which is an important energy source for proliferating cells. It was shown that c-Myc, an oncogenic transcription factor known to regulate microRNAs and to stimulate cell proliferation, increases glutamine metabolism by stimulating the expression of GLS via direct suppression of miR23a and miR23b.
# GLS is also thought to play a pathogenic role on HAD using a human HIV-1 infected macrophage system. […] GLS inhibition limits glutamate release and provides neuroprotection against HIV-1 infected macrophages.
# The overall goal of this project is to identify small molecule inhibitors of GLS through quantitative high throughput screening (qHTS) of the MLSMR. A validated potent and selective inhibitor can be used as a tool molecule to further study the pharmacology of its target as well as explore its potential therapeutic application in cancer and inflammatory neurological disorders, such as HIV1-associated dementia (HAD) and multiple sclerosis.
# NIH Chemical Genomics Center [NCGC]
# NIH Molecular Libraries Probe Centers Network [MLPCN]
# Assay Submitter (PI): Barbara S. Slusher, Johns Hopkins University
# Three 3 uL of hKGA is dispensed into black well 1536-well plates in 45 mM KH2PO4 (pH 8.2), 0.02% Tween-20. Then 23 nL of compounds are added through pin tool transfer. To this, 1 uL of 1mM L-Glutamine and 1 uL of a solution of L-Glutamateoxidase, HRP, Amplex red are added. Plate is centrifuged for 25 sec before an initial fluorescence read is obtained on the ViewLux, after 30 min of RT incubation, the final read is taken on the ViewLux.
# Potency is the fitted concentration of half-maximal effect.
# Sequence of Glutaminase kidney isoform, mitochondrial (Homo sapiens) (O94925 whole entry, looked up, canonical isoform): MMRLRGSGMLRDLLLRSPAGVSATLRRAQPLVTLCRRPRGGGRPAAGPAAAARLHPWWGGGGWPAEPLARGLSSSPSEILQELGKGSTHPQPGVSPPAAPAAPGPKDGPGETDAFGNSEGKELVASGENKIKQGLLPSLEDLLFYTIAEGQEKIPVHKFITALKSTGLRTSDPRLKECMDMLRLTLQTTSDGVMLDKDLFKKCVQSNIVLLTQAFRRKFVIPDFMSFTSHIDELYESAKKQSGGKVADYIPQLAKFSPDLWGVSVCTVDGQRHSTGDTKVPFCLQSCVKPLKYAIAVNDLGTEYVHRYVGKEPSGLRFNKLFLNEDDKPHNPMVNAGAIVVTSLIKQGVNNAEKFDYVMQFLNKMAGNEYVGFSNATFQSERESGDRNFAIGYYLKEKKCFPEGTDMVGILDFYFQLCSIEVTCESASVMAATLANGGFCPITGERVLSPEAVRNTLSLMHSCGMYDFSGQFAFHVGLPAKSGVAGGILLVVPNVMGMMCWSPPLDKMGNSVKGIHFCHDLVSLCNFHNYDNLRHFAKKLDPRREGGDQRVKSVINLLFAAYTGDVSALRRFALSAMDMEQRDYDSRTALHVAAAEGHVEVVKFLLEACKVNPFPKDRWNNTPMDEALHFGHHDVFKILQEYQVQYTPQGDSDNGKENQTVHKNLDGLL
row,SMILES,Potency
1,CC(C)=CCN1CC[C@@]2(C)c3cc(O)ccc3C[C@H]1[C@@H]2C,inactive
2,CCC(C)n1c(O)c(/C=N/Nc2nc3c(c(=O)n(C)c(=O)n3C)n2C)c(=O)[nH]c1=S (stereo not given),10 µM (active)
3,CC(C)CC1C(=O)N2CCCC2C2(O)OC(NC(=O)C3CC4c5cccc6[nH]cc(c56)CC4N(C)C3)(C(C)C)C(=O)N12 (stereo not given),inactive
4,COc1cc(C[C@H](C)N)c(OC)cc1Br,inactive
5,O=P1(N(CCCl)CCCl)NC(OO)CCO1 (stereo not given),inactive
6,C[C@]12CCC3[C@@H](CCC4=CC(=O)CC[C@@]43C)C1CCC2OC(=O)CCc1ccccc1 (stereo not given in full),inactive
7,O=C1NC(=O)N(Cc2ccco2)C(=O)/C1=C\c1ccc(-c2ccc(F)cc2)o1,8.91 µM (active)
8,CC(=O)Oc1ccc2c3c1OC1C(OC(C)=O)C=CC4[C@@H](C2)N(C)CC[C@]314 (stereo not given in full),inactive
9,Cc1ncc(CC(=O)n2cc(C(=O)c3cc(Cl)ccc3O)cn2)s1,inactive
10,CC(C)(C)c1ccc(S(=O)(=O)Nc2ccc(O)c(Sc3nc4ccccc4s3)c2)cc1,inactive
